# Reference: PubChem BioAssay (EPA / NIEHS)
# “And” between values parts separate entries of the source, which are not always exact repeats. Identical values can stand only once. Some structures have more than one record in an assay (separate samples or runs), and their calls can disagree. The source made the active and inactive calls. How the source made its calls: active means hit-call score of the fitted dose curve at least 0.9, where 1 is the maximum; inactive means score below 0.9.
# Read-out: TIMP metallopeptidase inhibitor 2 (TIMP2), TIMP2 (gene 7077)
# Assay: BSK_KF3CT_TIMP2: BioMAP Diversity Plus: KF3CT Assay for TIMP metallopeptidase inhibitor 2 (TIMP2) Biomarker Activity (AID 2283071)
# Details: primary human keratinocytes with fibroblasts; actives raise or lower the signal
# Procedure: BSK_KF3CT is a cell-based, multiplexed-readout assay that uses keratinocytes and foreskin fibroblasts, a human skin primary cell co-culture, with measurements taken at 24 hours after chemical dosing in a 96-well plate.BSK_KF3CT_TIMP2 is an assay component measured in the BSK_KF3CT assay. It measures TIMP-2 antibody related to regulation of gene expression using ELISA technology.Data from the assay component BSK_KF3CT_TIMP2 was analyzed into 1 assay endpoint. This assay endpoint, BSK_KF3CT_TIMP2, was analyzed with bidirectional fitting relative to DMSO as the negative control and baseline of activity. Using a type of binding reporter, gain or loss-of-signal activity can be used to understand changes in the signaling as they relate to the gene TIMP2. Furthermore, this assay endpoint can be referred to as a primary readout, because this assay has produced multiple assay endpoints where this one serves a signaling function. To generalize the intended target to other relatable targets, this assay endpoint is annotated to the protease inhibitor intended target family, where the subfamily is metalloproteinase inhibitor.
# The levels of cell surface (or secreted, indicated by the prefix "s") biomarker endpoints were measured by ELISA. Overt cytotoxicity to cells in confluent adherent cultures (all systems other than the BT system) was assessed by measuring total protein levels using sulforhodamine B (SRB) staining in parallel cultures at the time of biomarker measurements, indicated as SRB endpoints. For proliferation assays for adherent cell types, individual cell types are cultured at sub-confluence and relative cell numbers quantified by SRB staining at time points optimized for each system (48 h: 3C and CASM3C systems; 72 h: BT and HDF3CGF systems; 96 h: SAg system). SRB was performed by staining cells with 0.1% SRB after fixation with 10% TCA and reading wells at 560 nm.Viability and proliferation of PBMC (T cells) was quantified by Alamar Blue reduction for the SAg and BT systems. For PBMC viability (referred to as PBMC Cytotoxicity within the assay endpoint names), cells were plated (75,000/well in a 96-well plate) and then chemical samples added for 1 h before addition of activators, SEB and TSST-1 (20 ng/mL final concentration each). Cells were incubated for 90 h. Then, Alamar Blue (20 uL/well) (Invitrogen, Cat DAL1100) was added for 6 h, and the plates were read with a fluorescence microplate reader at 546/580 nm (excitation/emission). For PBMC proliferation, cells were plated and activated as above but incubated for only 16 h prior to addition of Alamar Blue. Plates were read after 6 h.
Structure (SMILES),outcome,AC50
COC(=O)c1ccccc1S(=O)(=O)NC(=O)N(C)c1nc(C)nc(OC)n1,inactive,
CC[C@H](C)[C@H]1O[C@]2(C=C[C@@H]1C)C[C@@H]1C[C@@H](C/C=C(\C)[C@@H](O[C@H]3C[C@H](OC)[C@@H](O[C@H]4C[C@H](OC)[C@@H](O)[C@H](C)O4)[C@H](C)O3)[C@@H](C)/C=C/C=C3\CO[C@@H]4[C@H](O)C(C)=C[C@@H](C(=O)O1)[C@]34O)O2 (tested in a mixture with another compound),,12.6 µM (active)
[2H]C1([2H])[n+]2ccccc2-c2cccc[n+]2C1([2H])[2H],inactive,
CC(C)N(C(=O)COc1nnc(C(F)(F)F)s1)c1ccc(F)cc1,inactive,
N#Cc1c(Cl)c(Cl)c(Cl)c(C#N)c1Cl,,1.89 µM (active)
COP(=S)(OC)Oc1ccc([N+](=O)[O-])cc1,,34.6 µM (active)
Cc1cc(C)nc(NC(=O)NS(=O)(=O)c2ccccc2C(=O)OC2COC2)n1,inactive,
COc1cc(OC)nc(NC(=O)NS(=O)(=O)c2cc(NC=O)ccc2C(=O)N(C)C)n1,inactive,
O=C(Nc1ccccc1)Nc1cnns1,inactive,
O=C(O)COc1ccc(Cl)cc1Cl,inactive,
CCOC1Oc2ccc(OS(C)(=O)=O)cc2C1(C)C (stereo not given),inactive,
COc1nn(CSP(=S)(OC)OC)c(=O)s1,inactive,
Clc1ccccc1-c1nnc(-c2ccccc2Cl)nn1,inactive,
COC(=O)c1ccccc1CS(=O)(=O)NC(=O)Nc1nc(OC)cc(OC)n1,inactive,
CNC(=O)Oc1ccccc1OC(C)C,inactive,
CCCN(CCOc1c(Cl)cc(Cl)cc1Cl)C(=O)n1ccnc1,inactive,
CN1CSC(=S)N(C)C1,inactive,
CCN(CC)C(=O)SCc1ccc(Cl)cc1,inactive,
O=[N+]([O-])/N=C1\NCCN1Cc1ccc(Cl)nc1,inactive,

Structure (SMILES),outcome,AC50
ClC1C(Cl)C(Cl)C(Cl)C(Cl)C1Cl (stereo not given),inactive,20 µM (active)
CCC(C)Nc1c([N+](=O)[O-])cc(C(C)(C)C)cc1[N+](=O)[O-] (stereo not given),inactive,
CCc1ccc(C(=O)NN(C(=O)c2cc(C)cc(C)c2)C(C)(C)C)cc1,inactive,
O=C(NC(=O)c1c(F)cccc1F)Nc1ccc(OC(F)(F)C(F)OC(F)(F)F)c(Cl)c1 (stereo not given),inactive,
CC(C)(C)C(O)/C(=C\c1ccc(Cl)cc1Cl)n1cncn1 (stereo not given),,33.2 µM (active)
Oc1cc(Cl)ccc1Oc1ccc(Cl)cc1Cl,,30 µM (active) and 29.7 µM (active) and 20 µM (active)
O=S(=O)(O)C(F)(F)C(F)(F)C(F)(F)C(F)(F)C(F)(F)C(F)(F)C(F)(F)C(F)(F)F,inactive,33.9 µM (active) and 35.3 µM (active)
COP(=O)(OC)OC=C(Cl)Cl,inactive,
C#CCN1C(=O)COc2cc(F)c(N3C(=O)C4=C(CCCC4)C3=O)cc21,inactive,
CNC(=O)CSP(=S)(OC)OC,inactive,
CCCN(CCC)c1c([N+](=O)[O-])cc(C(F)(F)F)cc1[N+](=O)[O-],inactive,
CCOc1nc(NC)nc(NC(=O)NS(=O)(=O)c2ccccc2C(=O)OC)n1,inactive,
CC1(c2ccc(Oc3ccccc3)cc2)OC(=O)N(Nc2ccccc2)C1=O (stereo not given),inactive,
CC(C)OC(=O)Nc1cccc(Cl)c1,inactive,
CNC(=O)Oc1cccc(N=CN(C)C)c1,inactive,
CC(C)(C)C(O)C(Oc1ccc(Cl)cc1)n1cncn1 (stereo not given),inactive,
CCOCN(C(=O)CCl)c1c(C)cccc1CC,inactive,
COC(=O)c1ccccc1S(=O)(=O)NC(=O)Nc1nc(C)nc(OC)n1,inactive,
C[C@H]1[C@H](c2ccc(Cl)cc2)SC(=O)N1C(=O)NC1CCCCC1,inactive,
